# Data taken from PubChem BioAssay (Tox21).
# Results filed as inconclusive are left out. Values without a mark were called inactive. Active and inactive are the calls of the source. Calls come from the whole dose curve; as a rule, active = well fitted cell-killing curve with a large enough effect in the repeat runs; inconclusive = weak or mixed curves, or effect the other way; inactive = flat fitted curve, though single readings scatter.
# Assay: cAMP Responsive Elements (CRE) small molecule antagonists, cell-based qHTS assay: qHTS cell viability counter screen (AID 2060913); note: nearly all actives have a fitted effect of over 40% in size
# Settings: CRE-bla HEK293T viability, CellTiter-Glo luminescence, 5 h; series mostly up to 92.4 µM; viability change, negative = cytotoxic: at the top concentration
# Method in brief: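 Steps: cells plated and held 18 hrs at 37 C/5% CO2; compounds and NKH477 (0.25 uM final) added; 3 hrs incubation; reporter substrate read; CellTiter-Glo added to measure cytotoxicity by luminescence.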
# % is set by controls: 0 for no effect and ±100 for the full control effect; potency is the fitted concentration of half-maximal effect.
Compound,"viability change, negative = cytotoxic",Potency
CO[C@H]1C=CO[C@@]2(C)Oc3c(C)c(O)c4c(O)c(cc(O)c4c3C2=O)NC(=O)/C(C)=C\C=C/[C@H](C)[C@H](O)[C@@H](C)[C@@H](O)[C@@H](C)[C@H](OC(C)=O)[C@@H]1C,14.4%,–
O=C(c1ccccc1)c1ccc(O)cc1O,–,inactive
O=C1Cc2cc(Cl)ccc2N1,4.44% [at 42.5 µM],–
C=CC(=O)OCCOc1ccccc1,16%,–
CN1CCN(CCC(=O)N2c3ccccc3Sc3ccc(C(F)(F)F)cc32)CC1,-12.1% [at 42.5 µM],–
Clc1ccc(C(Cn2ccnc2)OCc2ccsc2Cl)c(Cl)c1 (stereo not given),-22.5% [at 42.5 µM],–
CCC(Cl)CC(Cl)C(Cl)C(Cl)C(Cl)C(C)Cl (stereo not given),-10.4% [at 18.9 µM],–
O=C(O)c1cccc(C(=O)O)n1,-1.01%,–
CN1CCCN(C(c2ccccc2)c2ccc(Cl)cc2)CC1 (stereo not given),-9.01% [at 42.5 µM],–
CCCCNc1ccc(C(=O)OCCOCCOCCOCCOCCOCCOCCOCCOCCOC)cc1,-0.903% [at 42.5 µM],–
CCC1CO1 (stereo not given),1.14%,–
COc1ccc(C(=O)NCc2ccc(OCCN(C)C)cc2)cc1OC,3.79% [at 42.5 µM],–
CCn1nc(C(=O)O)c(=O)c2cc3c(cc21)OCO3,-4.67% [at 42.5 µM],–
CN1[C@@H]2CC[C@@H]1CC(OC(=O)C(CO)c1ccccc1)C2 (stereo not given in full),1.31% [at 42.5 µM],–
CCC(C)NC(N)=O (stereo not given),2.05%,–
C[C@H]1O[C@@H](O[C@H]2[C@@H](O)C[C@H](O[C@H]3[C@@H](O)C[C@H](O[C@H]4CC[C@@]5(C)[C@H](CC[C@@H]6[C@@H]5C[C@@H](O)[C@]5(C)[C@@H](C7=CC(=O)OC7)CC[C@]65O)C4)O[C@@H]3C)O[C@@H]2C)C[C@H](O)[C@@H]1O,–,63.2 nM (active)
CC(=O)CCc1ccc(OC(C)=O)cc1,0.994%,–
O=C(Cl)c1cc(Cl)cc(Cl)c1,5.4%,–
ONc1ccccc1,5.73%,–
Cc1c(-c2cccnc2)c2ccccc2n1CCCCC(=O)O,8.3%,–

Compound,"viability change, negative = cytotoxic",Potency
CCCCCCCCOC(=O)c1ccc(O)cc1,–,inactive
CC(C)(O)c1ccc(CNC(=O)c2cccnc2Oc2ccc(F)cc2)cc1,0.0414%,–
O=C(OCC1CO1)C1CCCCC1C(=O)OCC1CO1 (stereo not given),0.172%,–
CC(C)(c1ccccc1)c1ccccc1,0.443%,–
Cc1ccc2oc(CN(Cc3ccccc3)C(=O)Nc3c(F)cc(F)cc3F)c(-c3ccc(Cl)cc3)c2c1,-16.3%,–
C=CCOCC(CO)(COCC=C)COCC=C,4.86% [at 42.5 µM],–
COC(=O)Nc1nc2ccc(C(=O)c3ccccc3)cc2[nH]1,-2.16% [at 42.5 µM],–
c1cc(N(CC2CO2)CC2CO2)ccc1Cc1ccc(N(CC2CO2)CC2CO2)cc1 (stereo not given),1.21%,–
C[N+]1(C)CCCC(OC(=O)C(O)(c2ccccc2)c2ccccc2)C1 (stereo not given),-0.388% [at 42.5 µM],–
CC(C)CCCC(C)CCO (stereo not given),6.16%,–
S=c1[nH][nH]c(=S)s1,0.22%,–
C=CCCCCCC,-2.18%,–
CCCCCCCC/C=C\CCCCCCCC(=O)OC,3.34%,–
CC(C)CCOC(=O)CC(C)C,3.73%,–
CC1(C)[C@H]2CC[C@]1(C)C(=O)C2,14.8%,–
CCCCc1ccc(Cl)cc1,2.12%,–
O=C1c2ccccc2C(=O)c2cc(Cl)ccc21,-0.399% [at 8.39 µM],–
CN(C)CCC=C1c2ccccc2CCc2ccccc21,–,inactive
O=c1[nH]sc2cc(Cl)ccc12,7.05% [at 42.5 µM],–
CCOc1ccc2nc(S(N)(=O)=O)sc2c1,5.16% [at 42.5 µM],–
